Bioassay records (PubChem)
SMN2 splice up = qHTS Assay for Enhancers of SMN2 Splice Variant Expression; HEK293 SMN2-luciferase splicing reporter, luminescence, 30-36 h; Potency, µM (titrated, usually from 46.1 µM), without a hit: at the highest dose activity change, positive = activation, usual class: activators; hit rate 2.8% among 210,000; AID 1458, 2008; further: % of control where 0% means no effect; nearly all actives have a fitted effect of over 55% in size
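qHTS luciferase splicing reporter: luminescence rises when SMN2 exon 7 is included in transfected HEK293 cells. Compound exposure lasted 30-36 h at 37C, with 4.5 mM final sodium butyrate as control, followed by a ONE-Glo read.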
ELG1 genotoxic = qHTS screen for small molecules that induce genotoxicity in human embryonic kidney (HEK293T) cells expressing luciferase-tagged ELG1 | HEK293T ELG1-luciferase reporter, luminescence, 16 h | Potency, µM (titrated, usually from 46 µM), without a hit: at the top dose activity change, positive = activation, usual class: activators | hit rate 1.3% among 330,000 | AID 504466, 2011; further: % of control where 0% means no effect; nearly all actives have a fitted effect of over 60% in size
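HEK293T cells expressing luciferase-tagged ELG1 were treated with compound or DMSO for 16 hr at 37°C. Luciferase activity was then read after 30 min with ONE-Glo at room temperature; rising signal flags genetic stress.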
ELG1 repair inh = qHTS screen for small molecules that inhibit ELG1-dependent DNA repair in human embryonic kidney (HEK293T) cells expressing luciferase-tagged ELG1; HEK293T ELG1-luciferase reporter, luminescence, 16 h; DNA damage induced by 5-fluorouridine; Potency, µM (series often up to 46.1 µM), for inactives: top-dose activity change, negative = inhibition, actives largely listed as inhibitors; hit rate 2.3% among 330,000; AID 504467, 2011; further: on the % scale 0 is the no-effect control and ±100 the full control effect; nearly all actives have a fitted effect of over 55% in size
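Step one: seed 2,000 cells per well. Step two: pin-transfer compound or DMSO alongside 5-fluorouridine. Step three: incubate 16 hr, 37 °C, 5% CO2. Step four: add ONE-Glo, wait 30 min, read luminescence.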
NPC1 promoter act = qHTS Assay for NPC1 Promoter Activators; Huh7 NPC1 promoter luciferase reporter, 24 h; Potency, µM (titrated, usually from 9.22 µM), for inactives: top-dose activation, actives largely listed as activators; hit rate 2.4% among 320,000; further: % of control where 0% means no effect; nearly all actives have a fitted effect of over 60% in size
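Cells: Huh7 expressing luciferase under the NPC1 promoter, 1500/well. Seeded 2 h, compound added, incubated 24 h at 37 °C. Luciferase reagent, 10 min ambient, then luminescence.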
FLuc modulator = qHTS profiling assay for firefly luciferase inhibitor/activator using purifed enzyme and Km concentrations of substrates (counterscreen for miR-21 project) | purified FLuc, Km substrates, luminescence inhibition | Potency, µM (doses to about 57.5 µM), inactives show top-dose activity change, negative = inhibition, usual class: inhibitors | Luciferin 4-monooxygenase (Photinus pyralis), P08659 | hit rate 6.9% among 360,000;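 further: plate controls were vehicle for no effect and reference inhibitor for full effect; nearly all actives have a fitted effect of over 55% in size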
Target sequence (P08659 whole entry, looked up): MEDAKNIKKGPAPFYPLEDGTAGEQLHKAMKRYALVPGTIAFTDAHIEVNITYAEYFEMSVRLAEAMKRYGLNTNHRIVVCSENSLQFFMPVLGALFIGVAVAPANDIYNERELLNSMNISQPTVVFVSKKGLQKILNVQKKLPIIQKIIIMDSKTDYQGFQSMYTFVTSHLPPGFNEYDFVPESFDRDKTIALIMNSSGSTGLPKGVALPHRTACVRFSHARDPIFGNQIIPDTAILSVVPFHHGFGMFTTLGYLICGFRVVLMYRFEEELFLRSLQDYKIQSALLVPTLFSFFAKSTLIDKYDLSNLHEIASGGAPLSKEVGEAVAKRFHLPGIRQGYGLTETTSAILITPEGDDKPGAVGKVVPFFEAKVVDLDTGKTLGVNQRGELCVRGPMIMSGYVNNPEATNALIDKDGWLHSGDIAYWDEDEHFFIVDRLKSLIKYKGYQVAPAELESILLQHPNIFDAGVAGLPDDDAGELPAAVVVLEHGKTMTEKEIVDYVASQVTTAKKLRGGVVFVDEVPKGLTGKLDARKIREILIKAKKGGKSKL
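Biochemical qHTS of compounds, final roughly 60 µM downward over six points, against 10 nM purified firefly luciferase using Km concentrations of substrates (10 uM D-luciferin, 10 uM ATP) in Tris acetate pH 7.5 buffer; luminescence output.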
Rab9 prom act = qHTS Assay for Rab9 Promoter Activators; Huh7 Rab9 promoter-luciferase reporter, luminescence, 24 h; Potency, µM (titrated, usually from 9.22 µM), without a hit: top-dose activation, negative = inhibition, actives largely listed as activators; hit rate 2.8% among 320,000; further: % of control where 0% means no effect; nearly all actives have a fitted effect of over 60% in size
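Using Huh7 cells stably transfected with Rab9 promoter–luciferase, compounds were incubated 24 h at 37 °C, 5% CO2; luciferase luminescence was read 10 min after reagent addition.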
Numbers without * were called inactive; [ ] = another dose, or the depositor's remark. A selection: hits, their analogues and other compounds. The true share with any hit is near 9.2%. The call rests on the fitted dose curve; in most records, active means well fitted curve in the direction sought with a large enough effect; inconclusive means small, poorly fitted or top-dose-only effect, or another doubt; inactive means no such curve, though single readings can be large; an effect the other way counts as inactive or inconclusive. Potency means the concentration at half of the fitted maximal effect.

`CCCOc1ccc(/C=C2\SC(=S)N(CC3CCCO3)C2=O)cc1` (stereo not drawn) gave SMN2 splice up -21%, ELG1 genotoxic 7%, ELG1 repair inh -1%, NPC1 promoter act -3%, FLuc modulator 9.5µM* and Rab9 prom act 7%.
COc1ccc(OCc2cc(C(=O)N3CCCC(O)C3)no2)c2ccccc12 (stereo not drawn) was read as ELG1 genotoxic inconclusive, ELG1 repair inh inconclusive, NPC1 promoter act inconclusive, FLuc modulator 12µM* and Rab9 prom act inconclusive.
Screening CN(C)c1cccc(C(=O)OCCCC(=O)c2ccc(F)cc2)c1 returned ELG1 genotoxic 1%, ELG1 repair inh inconclusive, NPC1 promoter act -3%, FLuc modulator -18% and Rab9 prom act -2%.
COc1ccc(S(=O)(=O)n2nc(C)c(S(=O)(=O)N3CCC(C)CC3)c2C)cc1C was read as FLuc modulator -16%.
`COc1ccccc1OC[C@H](O)CO` gave SMN2 splice up -10%[20.6 µM], ELG1 genotoxic 1%, ELG1 repair inh 12%, NPC1 promoter act -2%, FLuc modulator 2% and Rab9 prom act -1%.
Screening O=C(Nc1ccc(SC(F)F)cc1)c1ccc2nccnc2c1 returned SMN2 splice up -6%, ELG1 genotoxic 0%, ELG1 repair inh inconclusive, NPC1 promoter act inconclusive, FLuc modulator 11µM* and Rab9 prom act 23%.
Screening CC(=O)c1cccc(NC(=O)c2cnn3ccccc23)c1 returned ELG1 genotoxic 12µM*, ELG1 repair inh inconclusive, NPC1 promoter act 5µM*, FLuc modulator 12µM* and Rab9 prom act 3.2µM*.
Cc1ccccc1C1CCCN(C(=O)c2cc(COc3c(F)cccc3F)on2)C1 (stereo not drawn) was read as ELG1 genotoxic -6%, ELG1 repair inh 0%, NPC1 promoter act -3%, FLuc modulator 0% and Rab9 prom act -6%.
For O=C(O)Cc1ccc(NC(=O)c2cnccn2)cc1 the results were SMN2 splice up -7%, ELG1 genotoxic 0%, ELG1 repair inh 11%, NPC1 promoter act -1%, FLuc modulator inconclusive and Rab9 prom act 0%.
For COC(CN(C)S(=O)(=O)c1cc2c3c(c1)CCC(=O)N3CCC2)OC the results were ELG1 genotoxic -1%, ELG1 repair inh 18%, NPC1 promoter act 2%, FLuc modulator 1% and Rab9 prom act 1%.
CC(=O)Nc1sc(C)c(C)c1C(=O)OCC(=O)Nc1cccc(C)c1 was read as ELG1 genotoxic 4% and ELG1 repair inh inconclusive.
Cc1cc(OCC(=O)N(Cc2ccco2)c2c(N)n(Cc3ccccc3)c(=O)[nH]c2=O)ccc1Cl was read as ELG1 genotoxic 0%, ELG1 repair inh 2%, NPC1 promoter act -3%, FLuc modulator 2% and Rab9 prom act -7%.
COc1cccc(CC(=O)Nc2ccc(-c3nc4ccccc4s3)cc2)c1 was read as FLuc modulator 6µM*.
`COc1cc2cnc(-c3ccccc3)c(-c3ccc(C#N)cc3)c2cc1OC` gave ELG1 genotoxic -7%, ELG1 repair inh 23µM*, NPC1 promoter act 1%, FLuc modulator 3% and Rab9 prom act 0%.
`CCOC(=O)CC1C(=O)NCCN1C(=O)c1ccc(Cl)c(Cl)c1` (stereo not drawn) gave ELG1 genotoxic 2%, ELG1 repair inh 6%, NPC1 promoter act -1%, FLuc modulator -2% and Rab9 prom act -7%.
For COc1ccc(OC)c(NC(=O)c2cc3ccccc3o2)c1 the results were ELG1 genotoxic inconclusive, ELG1 repair inh 6%, NPC1 promoter act 15%, FLuc modulator -15% and Rab9 prom act 0%.
`COc1ccc(/C=C2\SC(=O)N(CCc3nnc(N)s3)C2=O)cc1` gave ELG1 genotoxic inconclusive, ELG1 repair inh inconclusive, NPC1 promoter act 2.5µM*, FLuc modulator 1.9µM* and Rab9 prom act 1µM*.
Screening COC(=O)c1sc(NC(=S)NC(=O)c2ccccc2Cl)nc1C returned SMN2 splice up 24%, ELG1 genotoxic inconclusive, ELG1 repair inh inconclusive, NPC1 promoter act inconclusive, FLuc modulator 6.7µM* and Rab9 prom act inconclusive.
For COc1cccc(NC(=O)CSc2nc3c(oc4ccccc43)c(=O)[nH]2)c1 the results were SMN2 splice up 29%, ELG1 genotoxic 6%, ELG1 repair inh inconclusive, NPC1 promoter act 7%, FLuc modulator 3.8µM* and Rab9 prom act -3%.
CC(=O)NCCc1nc2cc(NC(=O)c3ccc(F)cc3)ccc2n1C was read as ELG1 genotoxic inconclusive, ELG1 repair inh inconclusive, NPC1 promoter act 3.5µM*, FLuc modulator 21µM* and Rab9 prom act 2µM*.
Screening CCCCNc1ncnc2c1cnn2-c1ccc(Cl)cc1 returned SMN2 splice up 5µM*, ELG1 genotoxic 2.3µM*, ELG1 repair inh inconclusive, NPC1 promoter act inconclusive, FLuc modulator 2.7µM* and Rab9 prom act inconclusive.
`Cc1ccccc1NC(=O)c1oc2c(c1C)-c1nn(Cc3cccc(Cl)c3)cc1CC2` gave FLuc modulator 0%.
For Oc1cccc(-c2nc3c4c(ncn3n2)-c2ccccc2CC42CCCC2)c1 the results were SMN2 splice up -25%, ELG1 genotoxic -13%, ELG1 repair inh 8.2µM*, NPC1 promoter act -4%, FLuc modulator 2% and Rab9 prom act 2%.
Screening CCc1cccc(C)c1NC(=O)C1CCCO1 (stereo not drawn) returned SMN2 splice up -8%, ELG1 genotoxic 4%, ELG1 repair inh 3%, NPC1 promoter act 0%, FLuc modulator 1% and Rab9 prom act -3%.
Screening COc1ccc(C(=S)Nc2ccc(C)cc2)cc1 returned SMN2 splice up 18µM*, ELG1 genotoxic 29%, ELG1 repair inh inconclusive, NPC1 promoter act 2µM*, FLuc modulator 2.4µM* and Rab9 prom act 2.8µM*.
For O=C(Nc1cccc(Cl)c1)C1CCN(C(=O)c2cccs2)CC1 the results were ELG1 genotoxic -5%, ELG1 repair inh 17%, NPC1 promoter act -1%, FLuc modulator -1% and Rab9 prom act -3%.
